Our source for the composite z-score, z-score and composite Z-score values is PubChem BioAssay.

The structures appear in SMILES notation. Calls of active or inactive are those of the source.

The test system of assay [1] is Human papillomavirus type 1a protein E7 (residues 44-93). Briefly: HPV1a E7 fragment binders on microarrays, primary screen, biochemical, small-molecule microarray, residues 44-93, 635 nm fluorescence (AID 1108).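 Note: E7 fragment applied at 1 µg/mL in TBST for 1 h at 4 C; score combines spot fluorescence with its signal to noise ratio.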 Particulars: small-molecule microarray binding, fluorescence 635 nm; higher = more signal.
Assay [2] is described as follows: modulators of HCV replicon luciferase signal, primary screen, HCV replication inhibitor project, Huh7 cells, luciferase reporter (AID 1109).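 Note: huh7 hepatoma cells harbouring a luciferase neomycin HCV replicon reporter; luciferase luminescence as measure of HCV replicon replication; test concentration not given here.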 To be noted: 48 h, higher = more signal.
The target of assay [3] is Left-right determination factor 2 (Homo sapiens) (UniProt O00292). In words: LEFTY2 binders on small-molecule microarrays, primary screen, biochemical, small-molecule microarray, 635 nm fluorescence scan (AID 1110). To be noted: LEFTY2 binding, higher = more signal.
The target in assay [4] is Calmodulin-1 (Homo sapiens) (UniProt P0DP23). Briefly: CALM1 binders on microarrays, EGTA buffer, profiling panel, biochemical, small-molecule microarray, Cy5-labelled CALM1 (AID 1111).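 Note: labelled calmodulin applied in Tris saline Tween buffer holding calcium plus EGTA and DTT.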 To be noted: Cy5-CALM1 binding fluorescence, higher = more signal.
Assay [5] shares this target. In words: calcium-bound CALM1 binders on microarrays, profiling panel, artefact control for SMM control-protein annotation, biochemical, small-molecule microarray, Cy5-labelled CALM1, plus calcium (AID 1112).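 Note: score merges spot fluorescence with signal to noise from triplicate slides.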 To be noted: Cy5-CALM1 binding fluorescence, higher = more signal.
Assay [6] in a line: small-molecule microarray binders of probe aWnt5a, primary screen, biochemical, biotinylated probe, 635/667 nm fluorescence (AID 1113).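 Note: score merges 667 nm fluorescence intensity with signal-to-noise per printed feature.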 To be noted: higher = more signal.
A short description of assay [7]: small-molecule microarray binders of probe aShh, primary screen, biochemical, biotinylated probe, 635/667 nm fluorescence (AID 1114).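 Note: probe is biotin-labelled aShh protein from a stem cell growth factor screen; measures binding of labelled protein to compounds printed on the slide; score merges feature fluorescence at 667 nm with signal-to-noise.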 To be noted: higher = more signal.
Assay [8] in a line: small-molecule microarray binders of probe aNog, primary screen, biochemical, biotinylated probe, 635/667 nm fluorescence (AID 1115).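 Note: probe is biotinylated aNog protein used at 0.15 µg/mL for 1 h at 4 C; z-score combines 667 nm fluorescence of each spot with its signal to noise.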 To be noted: higher = more signal.
Assay [9] concerns the target Torsin-1A-interacting protein 1 (Homo sapiens) (UniProt Q5JTV8). In words: LAP1 binders from COS7 cell lysate, primary screen, small-molecule microarray, 635/667 nm fluorescence (AID 1116). Particulars: COS7-hLAP1 lysate binding, 635 nm fluorescence, higher = more signal.
Assay [10] deals with Alpha-bungarotoxin (Bungarus multicinctus) (UniProt P60615). Briefly: alpha-bungarotoxin binders on microarray, profiling panel, artefact control for SMM control protein annotation, biochemical, small-molecule microarray, Alexa647 label, 635/667 nm fluorescence (AID 1117). To be noted: alpha-BTX-A647 binding fluorescence, higher = more signal.
The target in assay [11] is Albumin (Bos taurus) (UniProt P02769). Briefly: bovine serum albumin binders on microarray, profiling panel, artefact control for SMM control protein annotation, biochemical, small-molecule microarray, Alexa647 label, 635/667 nm fluorescence (AID 1118).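 Note: score merges 667 nm emission intensity and signal-to-noise per printed compound spot.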 Particulars: BSA-A647 binding, fluorescence 635 nm, higher = more signal.
Assay [12] in a line: small-molecule microarray binders of probe aXIP, primary screen, biochemical, NeuroSMM set, 635/667 nm fluorescence (AID 1119).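 Note: probe is the protein aXip251-270 applied at 1 µg/mL to compound-printed slides; binding of probe to printed compounds measured as 667 nm fluorescence plus signal to noise.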 Particulars: higher = more signal, called active from +8 up or from −8 down.
Assay [13] in a line: small-molecule binders of probe aNOTCH3, primary screen, biochemical, small-molecule microarray, 635/667 nm fluorescence (AID 1120).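 Note: probe is a biotin-tagged antibody raised against NOTCH3 rather than NOTCH3 protein; score merges spot fluorescence near 667 nm with spot signal to noise.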 To be noted: higher = more signal.
Assay [14] is described as follows: small-molecule binders of probe aNOTCH2, primary screen, biochemical, small-molecule microarray, 635/667 nm fluorescence (AID 1121).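 Note: score merges feature fluorescence read at 667 nm with its signal to noise.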 To be noted: higher = more signal.
In assay [15] the target is Carbonic anhydrase 2 (Homo sapiens) (UniProt P00918). Briefly: CAII small-molecule binders, profiling panel, biochemical, small-molecule microarray, Alexa647-labelled CAII (AID 1122). Particulars: CAII-A647 binding fluorescence, higher = more signal.
The nature of assay [16]: COS7 lysate on small-molecule microarray, probe aHis, 635 nm (AID 1123).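 Note: z-score combines 667nm fluorescence intensity with signal-to-noise per printed compound spot.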 To be noted: COS7 cell lysate, fluorescence, higher = more signal.
Assay [17] can be described thus: compound binding in COS7 lysate, probe aLAP1, primary screen, cell lysate, small-molecule microarray (AID 1124).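 Note: lysate comes from COS7 cells expressing LAP1 and is applied at 0.3 µg/mL; score merges spot fluorescence near 667 nm with signal-to-noise over triplicate slides.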 To be noted: probe aLAP1, fluorescence, higher = more signal.
For assay [18], the system named is Sam68 (KHDRBS1). Briefly: Sam68 small-molecule binders, primary screen, biochemical, small-molecule microarray, 635 nm fluorescence (AID 1125).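 Note: score merges 667 nm channel intensity with signal to noise over triplicate slides.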 Particulars: small-molecule microarray binding, higher = more signal.
The subject of assay [19] is Chordin-like protein 2 (CHRDL2). In words: CHRDL2 small-molecule binders, primary screen, biochemical, small-molecule microarray, 635 nm fluorescence (AID 1126).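 Note: printed compound slides probed with Chrdl2 protein at 4 µg/mL for 1 h at 4 C; score merges 667 nm emission intensity with signal to noise over three replicate slides.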 Particulars: small-molecule microarray binding, fluorescence 635 nm; higher = more signal.
In assay [20] the target is Concanavalin-A (Canavalia ensiformis) (UniProt P02866). Briefly: ConA small-molecule binders, primary screen, artefact control for SMM control protein annotation, biochemical, small-molecule microarray, Alexa647 label, 635 nm (AID 1127).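 Note: z combines 667 nm emission intensity with signal-to-noise across three replicate slides.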 To be noted: ConA-A647 binding fluorescence, higher = more signal.
Chain of Concanavalin-A (Canavalia ensiformis) (P02866 whole entry, looked up): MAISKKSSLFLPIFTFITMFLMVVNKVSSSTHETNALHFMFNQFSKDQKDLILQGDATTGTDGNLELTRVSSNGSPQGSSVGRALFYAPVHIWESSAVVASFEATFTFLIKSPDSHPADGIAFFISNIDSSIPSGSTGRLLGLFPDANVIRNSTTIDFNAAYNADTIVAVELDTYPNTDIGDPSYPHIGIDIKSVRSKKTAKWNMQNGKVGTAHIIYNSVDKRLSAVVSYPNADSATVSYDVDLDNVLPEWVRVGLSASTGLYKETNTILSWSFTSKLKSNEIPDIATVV

Chain of Torsin-1A-interacting protein 1 (Homo sapiens) (Q5JTV8 whole entry, looked up): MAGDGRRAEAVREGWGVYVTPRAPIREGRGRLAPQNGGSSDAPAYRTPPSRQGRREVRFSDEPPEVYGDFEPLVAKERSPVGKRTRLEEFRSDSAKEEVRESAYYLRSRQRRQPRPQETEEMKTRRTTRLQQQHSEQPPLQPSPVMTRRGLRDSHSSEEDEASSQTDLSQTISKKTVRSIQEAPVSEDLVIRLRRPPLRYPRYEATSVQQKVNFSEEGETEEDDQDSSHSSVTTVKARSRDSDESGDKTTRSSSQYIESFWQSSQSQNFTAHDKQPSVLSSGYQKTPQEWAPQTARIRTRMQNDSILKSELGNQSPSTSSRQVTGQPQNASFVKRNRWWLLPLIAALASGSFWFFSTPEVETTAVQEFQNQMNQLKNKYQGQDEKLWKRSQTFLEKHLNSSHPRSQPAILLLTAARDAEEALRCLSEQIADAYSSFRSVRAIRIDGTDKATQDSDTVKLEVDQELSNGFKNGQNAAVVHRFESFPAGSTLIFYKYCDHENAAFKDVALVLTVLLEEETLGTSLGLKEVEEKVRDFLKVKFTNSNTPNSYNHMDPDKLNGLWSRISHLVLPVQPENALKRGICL
Chain of Albumin (Bos taurus) (P02769 whole entry, looked up): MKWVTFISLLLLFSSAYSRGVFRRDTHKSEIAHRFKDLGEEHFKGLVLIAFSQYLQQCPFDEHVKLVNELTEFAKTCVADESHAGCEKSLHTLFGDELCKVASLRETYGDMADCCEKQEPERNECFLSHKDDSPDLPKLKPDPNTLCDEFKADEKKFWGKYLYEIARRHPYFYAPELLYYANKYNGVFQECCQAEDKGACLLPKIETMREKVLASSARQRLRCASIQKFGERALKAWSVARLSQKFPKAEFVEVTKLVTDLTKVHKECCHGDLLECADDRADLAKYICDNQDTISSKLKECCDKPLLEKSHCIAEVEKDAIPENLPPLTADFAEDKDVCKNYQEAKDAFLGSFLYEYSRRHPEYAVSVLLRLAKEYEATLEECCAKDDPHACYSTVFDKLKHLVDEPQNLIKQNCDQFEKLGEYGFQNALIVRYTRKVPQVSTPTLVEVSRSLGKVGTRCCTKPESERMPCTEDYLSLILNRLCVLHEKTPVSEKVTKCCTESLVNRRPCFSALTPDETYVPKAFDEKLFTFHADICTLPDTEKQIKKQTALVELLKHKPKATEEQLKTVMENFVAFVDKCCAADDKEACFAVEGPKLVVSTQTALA
Chain of Left-right determination factor 2 (Homo sapiens) (O00292 whole entry, looked up): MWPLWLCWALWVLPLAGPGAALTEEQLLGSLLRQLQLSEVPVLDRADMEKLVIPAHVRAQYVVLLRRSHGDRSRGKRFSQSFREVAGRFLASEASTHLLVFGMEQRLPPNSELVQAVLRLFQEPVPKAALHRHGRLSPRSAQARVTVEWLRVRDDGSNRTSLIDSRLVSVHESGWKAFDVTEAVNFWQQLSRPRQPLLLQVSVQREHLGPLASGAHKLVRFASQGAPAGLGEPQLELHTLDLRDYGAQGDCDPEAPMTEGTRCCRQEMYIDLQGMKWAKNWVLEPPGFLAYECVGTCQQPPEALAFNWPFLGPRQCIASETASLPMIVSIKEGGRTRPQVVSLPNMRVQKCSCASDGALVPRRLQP
Chain of Alpha-bungarotoxin (Bungarus multicinctus) (P60615 whole entry, looked up): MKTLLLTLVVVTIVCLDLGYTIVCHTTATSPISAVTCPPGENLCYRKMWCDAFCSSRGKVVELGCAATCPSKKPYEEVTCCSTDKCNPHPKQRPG

For `O=C1CSC(c2cccc([N+](=O)[O-])c2)N1c1ccccc1` (stereo not given), the composite z-score in assay [1] is 0.551; in assay [3], 0.688; in [4] it was 0.331; in [5] it was -0.071; in [6], -0.135; in [7], -0.221. The composite z-score was -0.073 in [8]; 0.273 in [9]; 0.163 in assay [10]; 0.0623 in [11]; -0.0647 in assay [13]; -0.172 in [14]. For the same molecule, the composite z-score was 0.153 in assay [15]; 0.523 in assay [16]; 0.537 in assay [17]; 0.557 in assay [18]; 0.286 in assay [19]; 0.612 in [20]. Further, the z-score in [2] was -1.16. In [12], the composite Z-score was 0.0045 (inactive).
In the case of `COC(=O)C(CC#Cc1ccc2c(c1)[C@]1(C(=O)N2)[C@H](c2ccc(O)cc2)N2[C@H](c3ccccc3)[C@H](c3ccccc3)OC(=O)[C@H]2[C@@H]1C(=O)O)C(=O)OC`, the composite z-score was 0.69 in assay [1]; 0.029 in assay [3]; 0.351 in [4]; 0.0474 in [5]; -0.175 in assay [6]; -0.206 in [7]. Besides, the composite z-score was -0.124 in assay [8]; -0.347 in assay [9]; 0.33 in assay [10]; 0.587 in assay [11]; 0.18 in [13]; -0.0891 in assay [14]. Also, the composite z-score was 0.766 in [15]; 1.07 in [16]; 0.308 in assay [17]; 0.318 in assay [18]; -0.3 in assay [19]; 0.819 in assay [20]. This molecule also displayed a z-score in assay [2] of -0.76. The composite Z-score in assay [12] was 0.877 (inactive).
In the case of `O=C(Nc1cc(Br)ccc1C(=O)NCc1cccc(O)c1)c1ccccc1`, the composite z-score in [1] is 0.27; in [3] it was 0.547; in assay [4], 1.48; in assay [5] it was 0.22; in [6], 0.0297; in assay [7], -0.252. Also, the composite z-score in [8] is -0.75; in assay [9] it was 0.888; in assay [10] it was 1.36; in assay [11], 0.8; in assay [13], 0.151; in assay [14], -0.0901. In addition, the composite z-score in assay [15] came out at 0.62; in [16] it was 0.891; in [17], 0.808; in assay [18] it was 0.778; in assay [19] it was 0.279; in [20], 1.18. The molecule also had a z-score in assay [2] of -2.32. Further, the composite Z-score in assay [12] is -0.0662 (inactive).
For the molecule `C=CC[C@]1(C(=O)N2CCOCC2)N=C(c2ccc(OCCCO)cc2)O[C@H]1c1ccccc1CN=[N+]=[N-]`, the composite z-score was 1.42 in [1]; 0.366 in assay [3]; 1.84 in assay [4]; 0.403 in [5]; 0.127 in assay [6]; 0.398 in assay [7]. Further, the composite z-score in assay [8] is 1.88; in assay [9], 1.94; in assay [10], 0.948; in [11], 0.971; in [13], 0.533; in [14] it was 0.0402. For the same molecule, the composite z-score in [15] was 0.385; in assay [16], 2.92; in assay [17], 1.64; in [18] it was 1.29; in assay [19], -0.321; in [20] it was 1.15. This molecule also returned a z-score in assay [2] of -1.85. Moreover, the composite Z-score in assay [12] is 0.0707 (inactive).
For `COCCOC(=O)N1C(=O)[C@@]2(c3ccccc31)[C@H](c1ccc(OCCO)cc1)N1[C@H](c3ccccc3)[C@H](c3ccccc3)OC(=O)[C@H]1[C@@H]2C(=O)NC[C@H](O)c1ccccc1`, the composite z-score was 1.44 in assay [1]; 0.0792 in assay [3]; 0.718 in assay [4]; 0.716 in [5]; -0.0758 in assay [6]; -0.141 in assay [7]. Moreover, the composite z-score in assay [8] was 0.554; in assay [9], 0.839; in assay [10], 1.92; in [11], 0.128; in [13], 0.327; in [14], -0.084. Moreover, the composite z-score in assay [15] was 0.505; in assay [16] it was 1.91; in assay [17], 0.123; in assay [18], 1.29; in assay [19] it was 0.508; in assay [20] it was 1.02. In assay [2], this molecule registered a z-score of -1.95. In assay [12], the composite Z-score is 0.774 (inactive).
